Screening results deposited in PubChem BioAssay by National Center for Advancing Translational Sciences (NCATS).
Only some compounds are listed: those with a hit (about 18% of all), similar ones and a draw of the others.
DT40 TDP1 CPT: qHTS for Inhibitors of human tyrosyl-DNA phosphodiesterase 1 (TDP1): qHTS in cells in presence of CPT; chicken DT40 Tdp1-/-;hTDP1 cells + 20 nM CPT, ATP luminescence, 48 h; Potency, µM (titrated, usually from 46.2 µM), hits mostly inhibitors; 420,000 compounds, 12% hits; AID 686979, 2013; note: nearly all actives have a fitted effect of over 55% in size
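Chicken DT40 Tdp1-/- cells stably complemented with human TDP1 were seeded at 400 cells/well in medium containing 20 nM camptothecin, exposed to pin-transferred compounds, and grown at 37 °C for at least 48 hr. Viability was read as ATP luminescence.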
TDP1 cell noCPT: qHTS for Inhibitors of human tyrosyl-DNA phosphodiesterase 1 (TDP1): qHTS in cells in absence of CPT | DT40 Tdp1-/- hTDP1 cells, no CPT, ATP luminescence, 48 h | Potency, µM (top dose mostly 46.2 µM), hits mostly inhibitors | 420,000 compounds, 15% hits; note: nearly all actives have a fitted effect of over 55% in size
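Chicken DT40 Tdp1-/- cells complemented with human TDP1, screened without camptothecin (DMSO vehicle only), 400 cells/well. Compounds pin-transferred, cells incubated at 37 °C for at least 48 hr. Growth read as ATP-dependent luminescence (CellTiter-Glo, 30 min at RT).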
IL-1B inflam inh: qHTS for Inhibitors of Inflammasome Signaling: IL-1-beta AlphaLISA Primary Screen | activity change, % at 57.5 µM | 360,000 compounds, 4.7% hits | THP-1 LPS/ATP IL-1B secretion, AlphaLISA, 16 h; hits give low values | AID 743279, 2014; in the data active = activity change below about -50%; inconclusive = mostly about -30% to -49%
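THP-1 cells pretreated 1 hr with compounds (up to 57.5 uM final), then stimulated with LPS (250 ng/mL final) plus ATP (1.25 mM final); secreted IL-1B measured by AlphaLISA after 16 hr, decreased signal indicating inhibition.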
LDHA inh: qHTS assay for inhibitors of human lactate dehydrogenase | L-lactate dehydrogenase A chain (Homo sapiens), P00338 | purified LDHA, NADH/diaphorase-resazurin fluorescence; hits give low values | activity change, % (values are at about 110 or 230 µM) | 480,000 compounds, 0.15% hits; in the data active = activity change below about -30%; inconclusive = mostly about -25% to -30%
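Remaining NADH was detected by diaphorase (0.133 mg/mL) converting 37 µM resazurin to fluorescent resorufin, read at 0 and 20 minutes. The preceding 5-minute room-temperature reaction used 2 nM LDHA, 0.2 mM sodium pyruvate and 0.06 mM NADH at pH 7.4.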
RORg inh: qHTS for inhibitors of ROR gamma transcriptional activity. Nuclear receptor ROR-gamma (Mus musculus), P51450. Drosophila S2 Gal4-RORgamma UAS-luciferase reporter, 20 h. Potency, µM (series often up to 53.6 µM), hits mostly inhibitors. 310,000 compounds, 5.4% hits. AID 2551, 2010; note: nearly all actives have a fitted effect of over 60% in size
Target sequence (P51450 whole entry, looked up, the tested form may be a part): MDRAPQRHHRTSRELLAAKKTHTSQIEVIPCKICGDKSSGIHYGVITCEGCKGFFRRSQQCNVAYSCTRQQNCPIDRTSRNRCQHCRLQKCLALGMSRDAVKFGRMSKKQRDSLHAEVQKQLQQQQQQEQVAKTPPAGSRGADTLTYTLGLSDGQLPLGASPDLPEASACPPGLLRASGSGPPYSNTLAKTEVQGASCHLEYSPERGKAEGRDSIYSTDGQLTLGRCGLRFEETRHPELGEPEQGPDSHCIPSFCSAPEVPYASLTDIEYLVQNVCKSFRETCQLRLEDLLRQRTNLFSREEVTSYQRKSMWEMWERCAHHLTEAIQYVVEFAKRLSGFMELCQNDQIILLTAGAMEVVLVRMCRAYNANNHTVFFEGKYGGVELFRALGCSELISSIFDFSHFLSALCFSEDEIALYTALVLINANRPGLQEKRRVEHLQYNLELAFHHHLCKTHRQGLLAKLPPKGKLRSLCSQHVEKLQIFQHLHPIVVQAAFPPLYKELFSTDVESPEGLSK
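Compounds are pin-transferred onto Drosophila Schneider cells expressing a copper-inducible Gal4–ROR gamma transactivation domain fusion. After 1 hr, copper sulfate is added to 700 uM final; luciferase is read 20 hr later.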
VP16 counter: VP16 counterscreen qHTS for inhibitors of ROR gamma transcriptional activity; Drosophila S2 Gal4-VP16 UAS-luciferase, luminescence, 20 h; Potency, µM (titrated, usually from 53.6 µM), actives largely listed as inhibitors; 310,000 compounds, 3.5% hits;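 note: Gal4-VP16 expression switched on by copper sulfate through the metallothionein promoter; nearly all actives have a fitted effect of over 50% in size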
Each line names hits and unclear results; the compound was inactive in the other large screens. Unless noted, calls come from the whole dose curve; as a rule, active = well fitted curve in the direction sought with a large enough effect; inconclusive = small, poorly fitted or top-dose-only effect, or another doubt; inactive = no such curve, though single readings can be large; an effect the other way counts as inactive or inconclusive.

O=C(OCCOC(=O)C12CC3CC(CC(Br)(C3)C1)C2)c1ccccc1	none (no result: DT40 TDP1 CPT, TDP1 cell noCPT, IL-1B inflam inh, RORg inh, VP16 counter)
N#C/C(=C/c1ccc(O)c([N+](=O)[O-])c1)C(=O)Nc1ccccc1	DT40 TDP1 CPT 4.1µM, TDP1 cell noCPT 6.5µM, RORg inh inconclusive
CC(=O)Nc1ccc(S(=O)(=O)NCCOc2ccc(Cl)cc2C)cc1	DT40 TDP1 CPT 23µM, TDP1 cell noCPT 13µM, RORg inh inconclusive, VP16 counter 5µM
CCN(CC(=O)Nc1ccc(N2CCOCC2)cc1)Cc1nc2ccccc2c(=O)[nH]1	TDP1 cell noCPT inconclusive, RORg inh 4µM, VP16 counter 13µM
COc1ccc(CNC(=O)COC(=O)c2ccc(OC)c(S(=O)(=O)N3CCCCCC3)c2)cc1	none (no result: DT40 TDP1 CPT, TDP1 cell noCPT, IL-1B inflam inh, RORg inh, VP16 counter)
CCCCC[C@@H](C)N1C[C@@H](COCc2ccccc2)Oc2cc(N3CCC[C@H]3CO)ccc2S1(=O)=O	DT40 TDP1 CPT inconclusive, TDP1 cell noCPT inconclusive (no result: RORg inh, VP16 counter)
COc1ccc(NC(=O)C2C(c3ccccc3)C2(Cl)Cl)cc1 (stereo unspecified)	DT40 TDP1 CPT inconclusive, TDP1 cell noCPT inconclusive
CN(C)S(=O)(=O)N1CCC(Oc2ccc(C(=O)N3CCCCCCC3)cc2)CC1	DT40 TDP1 CPT 16µM, TDP1 cell noCPT 16µM, RORg inh inconclusive, VP16 counter inconclusive
CCOc1ccc(C(C)(C)CC)cc1-c1csc(N)n1	none (no result: DT40 TDP1 CPT, TDP1 cell noCPT, IL-1B inflam inh, RORg inh, VP16 counter)
COc1cc(C=O)ccc1OCC(=O)Nc1ccccc1N1CCOCC1	DT40 TDP1 CPT inconclusive, TDP1 cell noCPT inconclusive, RORg inh inconclusive
CCn1c(C(=O)N2CCCC(C(=O)NCCCc3ccccc3)C2)cc2sccc21 (stereo unspecified)	DT40 TDP1 CPT 21µM, TDP1 cell noCPT inconclusive, IL-1B inflam inh inconclusive, RORg inh inconclusive, VP16 counter 11µM
Cn1nc(C(=O)NCc2ccccc2Cl)c2ccccc2c1=O	none (no result: DT40 TDP1 CPT, TDP1 cell noCPT, IL-1B inflam inh, RORg inh, VP16 counter)
C#CC[N+]1(CC#Cc2cccc(C)c2)CCCCC1	DT40 TDP1 CPT 2.59µM, TDP1 cell noCPT 2.31µM
CC(C)[C@H](NC(=O)c1c(F)cccc1F)C(=O)OCc1ccc(C(N)=O)cc1	none (no result: DT40 TDP1 CPT, TDP1 cell noCPT, IL-1B inflam inh, RORg inh, VP16 counter)
Cc1oc(-c2ccccc2)nc1CC(=O)NC1CCCCC1	none (no result: DT40 TDP1 CPT, TDP1 cell noCPT, IL-1B inflam inh, RORg inh, VP16 counter)
Cc1ccc2nc(Cl)c(CN(Cc3cccs3)C(=O)C3CC3)cc2c1	DT40 TDP1 CPT inconclusive
CC(C(=O)Nc1ccc(F)cc1)N(C)Cc1ccc2c(c1)OCCO2 (stereo unspecified)	none (no result: DT40 TDP1 CPT, TDP1 cell noCPT, IL-1B inflam inh, RORg inh, VP16 counter)
CC(C)c1cc(=O)oc2cc(OS(=O)(=O)c3ccc(S(C)(=O)=O)cc3)ccc12	none (no result: DT40 TDP1 CPT, TDP1 cell noCPT, IL-1B inflam inh, RORg inh, VP16 counter)
OC1CCCC1NCc1ccnc2cc(Cl)ccc12 (stereo unspecified)	DT40 TDP1 CPT inconclusive, TDP1 cell noCPT 16µM (no result: RORg inh, VP16 counter)
CCC(C(=O)NC1CCCCC1)n1c(SCc2cccc(F)c2)nc2ccncc21 (stereo unspecified)	DT40 TDP1 CPT inconclusive, TDP1 cell noCPT inconclusive, RORg inh inconclusive, VP16 counter inconclusive
COc1ccc(-n2c(=O)/c(=C\c3cccs3)s/c2=C(/C#N)C(=O)NCCN2CCOCC2)cc1	DT40 TDP1 CPT 13µM, TDP1 cell noCPT inconclusive
Cc1ccc(C2CC(c3ccc4c(c3)OCO4)=NN2C(=O)CCC(=O)O)cc1 (stereo unspecified)	none (no result: DT40 TDP1 CPT, TDP1 cell noCPT, IL-1B inflam inh, RORg inh, VP16 counter)
CC1(C(=O)Nc2ccc(Cl)c(C(F)(F)F)c2)Cc2c(-c3ccc(C(N)=O)cc3)ccnc2O1 (stereo unspecified)	DT40 TDP1 CPT 18µM, TDP1 cell noCPT 15µM (no result: RORg inh, VP16 counter)
NC(=O)CSc1nc2c(c(=O)n1-c1ccccc1)C1(CCCCC1)Cc1ccccc1-2	DT40 TDP1 CPT inconclusive, TDP1 cell noCPT inconclusive, IL-1B inflam inh -53
CC(NS(=O)(=O)c1ccc(OCC(=O)Nc2cccc([N+](=O)[O-])c2)cc1)c1ccccc1 (stereo unspecified)	DT40 TDP1 CPT inconclusive, TDP1 cell noCPT 20.6µM, RORg inh inconclusive, VP16 counter inconclusive
O=C(N/N=C/c1ccc([N+](=O)[O-])o1)c1cc2c(ccc3ccccc32)o1	DT40 TDP1 CPT 10µM, TDP1 cell noCPT inconclusive, VP16 counter inconclusive
Cc1ccc(C(=O)N2c3ccccc3N(Cc3ccccc3)C(=O)C2(C)C)cc1	DT40 TDP1 CPT 14.6µM, TDP1 cell noCPT 20µM, IL-1B inflam inh -67.8, VP16 counter inconclusive
Cc1ccc(OCc2cc(C(=O)NC3CCCCC3)no2)cn1	DT40 TDP1 CPT 13µM, TDP1 cell noCPT 8.2µM, VP16 counter inconclusive
Cc1nc2ccc(Br)cn2c1C(=O)N/N=C\c1ccccc1Cl	DT40 TDP1 CPT inconclusive, TDP1 cell noCPT inconclusive, RORg inh 7.1µM, VP16 counter inconclusive
Cc1ccccc1CNC(=O)COC(=O)c1cc2ccccc2[nH]1	none (no result: DT40 TDP1 CPT, TDP1 cell noCPT, IL-1B inflam inh, RORg inh, VP16 counter)
C[C@@H]1COC(=O)[C@H](Cc2ccc(F)cc2)CC/C=C/C[C@@H](CC(=O)N[C@@H](CO)Cc2ccccc2)C(=O)N1	DT40 TDP1 CPT inconclusive, TDP1 cell noCPT 25.9µM (no result: RORg inh, VP16 counter)
CCOC(=O)c1ccc(Nc2cc(C)nc3ccccc23)cc1	none (no result: DT40 TDP1 CPT, TDP1 cell noCPT, IL-1B inflam inh, RORg inh, VP16 counter)
Cc1cccc(NC(=O)CCc2nc3sc4c(c3c(=O)[nH]2)CCCC4)n1	DT40 TDP1 CPT inconclusive, TDP1 cell noCPT 18.4µM (no result: RORg inh, VP16 counter)
Brc1ccc(CNc2n[nH]c(-c3cccs3)n2)cc1	none (no result: DT40 TDP1 CPT, TDP1 cell noCPT, IL-1B inflam inh, RORg inh, VP16 counter)
